Measured values from PubChem BioAssay AID492956 (The Scripps Research Institute Molecular Screening Center, 2010).
Screen size: about 340,000 compounds; about 3,300 (0.97%) were called active.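 How the source made its calls: active means inhibition above the mean over all tested compounds plus 3 SD (cut at about 30% in these data); inactive means the rest.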 Only a selection was taken, and actives are over-represented in it overall.

Each compound was assayed against Platelet-activating factor acetylhydrolase 2, cytoplasmic (Homo sapiens) (UniProt Q99487) (assay: PAFAH2 enzyme inhibitors, primary screen, biochemical, fluorescence polarization, human (AID 492956;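 further: inhibitors block probe labeling of enzyme so polarization drops; 0% = enzyme with DMSO and 100% = wells lacking PAFAH2 protein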)). Details: recombinant PAFAH2, FP-rhodamine activity probe, at 3.39 µM, stronger effect = higher value.

inhibition, inactive:
Cc1ccc(S(=O)(=O)N(Cc2cc3ccccc3[nH]c2=O)CC2CCCO2)cc1 (stereo unspecified) 4.81%
O=C(COC(=O)c1ccc(Cl)nc1)NCc1cccs1 5.5%
O=C(COC(=O)c1cccnc1Cl)Nc1ccc(S(=O)(=O)N2CCOCC2)cc1 -2.28%
COc1ccc(NS(=O)(=O)c2ccc(C)c(C(=O)NCC(c3cccs3)N3CCOCC3)c2)cc1 (stereo unspecified) 7.05%
O=S(=O)(c1ccc(NC(=S)NN=C(C2CC2)C2CC2)cc1)N1CCOCC1 8.93%
O=C1NN(c2ccccc2)C(=O)/C1=C/c1ccc(-c2cccc(C(=O)O)c2)o1 24.1%
COc1ccccc1C(=O)OCC(=O)Nc1cccc(S(=O)(=O)NC2=NCCCCC2)c1 12.3%
CNN/C(N=Cc1ccc([N+](=O)[O-])s1)=N\S(=O)(=O)c1cc(C)c(Cl)cc1SCc1ccccc1 5.01%
COc1ccc(C(=O)OCC(=O)Nc2ccc3[nH]c(=O)[nH]c3c2)c(OC)c1OC 2.25%
COc1ccc(C(=O)NCC2CCCCC2)cc1S(=O)(=O)N1CCCC1 3.82%
COc1ccc(C(=O)C2CCCN(C(=O)c3cnsn3)C2)c(C)c1 (stereo unspecified) -5.08%
Cc1cc(C)n(CC(C)NCc2c(C(=O)N3CCOCC3)nc3c(C)cccn23)n1 (stereo unspecified) -0.83%
CCOC(=O)C1CCCCN1Cc1ccc(OC)c(OC)c1OC (stereo unspecified) -0.46%
CC1=C(C)CC(C(=O)NNC(=O)c2ccccc2O)C(C(=O)O)C1 (stereo unspecified) -2.13%
COc1ccc(-c2nc3c(s2)CCc2onc(-c4ccc(Br)cc4)c2-3)cc1 -1.79%
O=C(CNS(=O)(=O)c1ccccc1)NCC(=O)OCc1ccccc1F 10.3%
CCCCNC(=O)N(O)C1N(/N=C/c2ccccc2O)C(=S)SC1(C)C (stereo unspecified) 12%
CNC(=O)C1CC(=O)N(Cc2ccc3c(c2)OCO3)C(=Nc2ccc(F)cc2)S1 (stereo unspecified) 0.97%
CCN(CC)S(=O)(=O)c1ccc(N2CCN(C)CC2)c(NC(=O)Nc2ccccc2F)c1 -13.1%
COc1ccc(S(=O)(=O)N2CCC(C(=O)N3CCCC3)CC2)cc1C -0.54%
CN(CC(=O)Nc1cccc(F)c1)C(=O)CC1CCCC1 0.25%

inhibition, active:
COCCNC(=O)/C(C#N)=C/c1cccc(OCc2ccccc2)c1 30.2%
COc1ccc(/C=N/N(C)C2=NS(=O)(=O)c3ccccc32)cc1OC 31.8%
CCC(C)c1ccc(NC(=O)COC(=O)C2CCCC2)cc1 (stereo unspecified) 46.3%
Cc1cc(C(=O)OCC(=O)Nc2ccccc2Cl)c(C)o1 45.1%
Cc1ccc(/C=C/C(=O)OCC(=O)NCc2ccc(Cl)cc2)o1 53%
